Data taken from PubChem BioAssay AID1035472 (Broad Institute, 2014).
The source made the active and inactive calls. The rule behind the calls is not given here.

Experiment: HepG2 cell cytotoxicity, dose response, cytotoxicity control, dry powder samples (AID 1035472)

With `Cn1c(NC(=O)c2ccccc2)nc2c3cnccc3ccc21` as the compound, how does the outcome read?
Its outcome is “inactive”.
